PAFAH2 inh: PAFAH2 enzyme inhibitors, primary screen, biochemical, fluorescence polarization, human | inhibition, % at 3.39 µM | actives 0.99% (n = 340,000) | Platelet-activating factor acetylhydrolase 2, cytoplasmic (Homo sapiens), Q99487 | recombinant PAFAH2, FP-rhodamine activity probe;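 active = inhibition above the mean over all tested compounds plus 3 SD, cut at about 30% in these data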;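 also: inhibitors block probe labeling of enzyme so polarization drops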
PAFAH1B2 FP inh: PAFAH1B2 enzyme inhibitors, primary screen, biochemical, fluorescence polarization, human. Platelet-activating factor acetylhydrolase IB subunit alpha2 (Homo sapiens), P68402. recombinant PAFAH1B2, FP-rhodamine activity probe. inhibition, % at 3.39 µM. actives 1.2% (n = 340,000). AID 492953, 2010;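 active = inhibition above the mean of all tested compounds plus 3 SD, cut at about 24% in these data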
PME-1 primary: PME-1 inhibitors via competitive probe labeling, primary screen, biochemical, fluorescence polarization, FP-Rh probe, HTS | recombinant PME-1 | inhibition, % at 5.9 µM | Protein phosphatase methylesterase 1 (Homo sapiens), Q9Y570 | actives 0.53% (n = 320,000);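 active = inhibition above the campaign mean of all compounds plus 3 SD, cut at about 26% in these data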;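 also: competitive labeling of PME-1 active site by serine hydrolase directed probe; inhibitors block probe labeling so polarization falls and inhibition rises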
Target sequence (Q9Y570 whole entry, looked up): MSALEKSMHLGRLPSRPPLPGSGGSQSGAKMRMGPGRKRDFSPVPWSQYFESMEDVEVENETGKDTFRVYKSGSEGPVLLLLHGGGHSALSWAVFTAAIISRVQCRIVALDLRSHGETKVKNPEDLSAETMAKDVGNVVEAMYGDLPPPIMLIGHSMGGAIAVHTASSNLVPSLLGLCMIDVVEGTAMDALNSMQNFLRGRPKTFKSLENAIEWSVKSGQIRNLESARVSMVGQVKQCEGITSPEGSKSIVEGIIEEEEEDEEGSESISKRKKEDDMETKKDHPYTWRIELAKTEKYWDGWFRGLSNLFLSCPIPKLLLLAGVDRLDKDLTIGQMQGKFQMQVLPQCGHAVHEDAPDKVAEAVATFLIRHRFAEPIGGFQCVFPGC
Fam108B inh: mouse Fam108B serine hydrolase inhibitors, primary screen, counter-screen for RBBP9 inhibitor project, biochemical, fluorescence polarization; recombinant Fam108B, FP-Rh probe fluorescence polarization; inhibition, % at 9.51 µM; actives 0.33% (n = 300,000); AID 1947, 2009;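 active = inhibition above the screen mean inhibition plus 3 SD, computed separately per campaign, cut at about 18% in these data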;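 also: inhibitors lower polarization as less probe binds the enzyme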
PAFAH1B3 FP inh: PAFAH1B3 enzyme inhibitors, primary screen, biochemical, fluorescence polarization, human; Platelet-activating factor acetylhydrolase IB subunit alpha1 (Homo sapiens), Q15102; recombinant PAFAH1B3, FP-rhodamine probe; inhibition, % at 3.39 µM; actives 0.28% (n = 340,000); AID 492972, 2010;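 active = inhibition above the screen-wide average of all tested compounds plus 3 SD, cut at about 25% in these data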
Target sequence (Q15102 whole entry, looked up): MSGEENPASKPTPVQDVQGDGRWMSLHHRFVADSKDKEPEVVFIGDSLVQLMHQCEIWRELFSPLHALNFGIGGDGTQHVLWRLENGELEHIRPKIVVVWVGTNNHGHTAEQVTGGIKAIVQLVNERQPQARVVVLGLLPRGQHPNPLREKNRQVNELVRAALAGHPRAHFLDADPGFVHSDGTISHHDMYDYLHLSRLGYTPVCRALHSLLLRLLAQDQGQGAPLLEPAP
pPAFAH FP inh: pPAFAH enzyme inhibitors, primary screen, biochemical, fluorescence polarization, human. recombinant pPAFAH, FP-rhodamine probe fluorescence polarization. inhibition, % at 3.39 µM. actives 1.5% (n = 330,000);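 active = inhibition above the mean inhibition across the screen plus 3 SD, cut at about 25% in these data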;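 also: inhibitors block binding of the rhodamine activity-based probe so polarization drops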
Numbers stand for hits; . = inactive; / = no result shown. An excerpt weighted towards active compounds, which were near 2.8% of everything screened.

SMILES | PAFAH2 inh | PAFAH1B2 FP inh | PME-1 primary | Fam108B inh | PAFAH1B3 FP inh | pPAFAH FP inh
Cc1ccc2nc(-c3sc4nc(C)cc(C)c4c3N)[nH]c2c1 | . | . | 30.2 | . | . | .
N=C1/C(=C/c2ccc(OCc3ccccc3F)cc2)C(=O)N=C2SC(CC(=O)N3CCOCC3)=NN12 | . | . | . | . | . | .
Cc1noc(NS(=O)(=O)c2ccc(NC(=O)Nc3ccc(Cl)c(Cl)c3)cc2)c1C | . | . | 50.9 | . | . | 25.4
O=C(COC(=O)c1cc(S(=O)(=O)N2CCCC2)ccc1O)Nc1ccccc1Br | 49.4 | . | / | / | . | .
COc1ccc(NS(=O)(=O)c2cccc(C(=O)N3CCN(c4ccccc4O)CC3)c2)cc1 | . | . | . | . | . | 27
CC1(c2nnc(-c3ccc(F)cc3)o2)CC(c2cccnc2)=NO1 (centres undefined) | . | . | . | . | . | .
O=C(NCC1CCCN1S(=O)(=O)c1ccccc1)C(=O)NC1CC1 (centres undefined) | . | . | . | . | . | .
COc1ccccc1Nc1nc2ccccc2n1C | . | . | . | . | . | 28
Cc1cc(C)c(C#N)c(SCc2c(F)cccc2[N+](=O)[O-])n1 | . | . | . | . | . | .
O=C(O)C/C(=C\c1ccc(N2CCOCC2)c([N+](=O)[O-])c1)c1nc2ccccc2s1 | . | . | . | . | . | 26
CC(=O)Nc1ccc(C(=O)OCc2ccc(Cl)cc2)cc1 | 30.8 | . | . | . | . | .
Cc1cccc(NS(=O)(=O)c2ccc3c(c2)oc(=O)n3C)c1C | . | . | / | / | . | /
CSC(=O)NC12CC3CC(CC(C)(C3)C1)C2 | . | 28.1 | . | . | . | .
COCCOc1ccc(C(F)(F)F)cc1NC(=O)COC(=O)C12CC3CC(CC(O)(C3)C1)C2 | . | . | . | . | . | .
CCN(C1CCCCC1)S(=O)(=O)c1ccc(S(=O)(=O)NCCc2ccncc2)cc1 | . | 25.1 | . | . | . | .
COc1ccc(OC)c(C(C)NC(=O)C(C)n2cc([N+](=O)[O-])cn2)c1 (centres undefined) | . | . | . | / | . | .
COc1ccc(NS(=O)(=O)c2ccc(OCC(=O)N3CCOCC3)cc2)cc1 | . | . | . | . | . | .
COc1ccc(OC)c(Nc2nc(-c3sc(NC(=O)CC(C)C)nc3C)cs2)c1 | . | . | . | . | . | 30
O=C1CCc2cc(S(=O)(=O)Nc3ccc(F)cc3)ccc2N1 | . | . | . | / | . | 29
N#CC1=C(S)N(c2ccccc2)C(c2ccc(-c3cccc(Cl)c3)o2)NC1=O (centres undefined) | . | . | . | . | . | 28.4
Cc1ccc(-c2cnc3ccccc3n2)cc1C | . | . | . | . | . | .
O=C(O)c1cccc(S(=O)(=O)N(Cc2ccccc2)c2ccccc2Cl)c1 | . | . | / | / | . | /
Cc1cc(C)n(C(C)Sc2ccccc2)n1 (centres undefined) | . | . | . | . | . | .
Cc1nn(C(=O)c2ccco2)c(C)c1Sc1ccc(Cl)cc1 | . | . | . | . | . | .
COc1ccccc1C(=O)OCC(=O)NC(=O)NC1CCCC1 | . | . | . | / | . | .
SMILES | PAFAH2 inh | PAFAH1B2 FP inh | PME-1 primary | Fam108B inh | PAFAH1B3 FP inh | pPAFAH FP inh
Cc1onc(-c2ccccc2Cl)c1C(=O)N1CCC(Cc2ccccc2)CC1 | . | . | . | . | . | .
O=S1(=O)CCOC[C@H](c2ccccc2)N1Cc1cccc(Cl)c1 | . | 29 | . | . | . | .
CCN1C(=O)[C@H]2[C@@H](c3ccc(-c4cccc(Cl)c4)cc3)N[C@@](C)(C(=O)OC)[C@H]2C1=O | . | . | . | . | . | 34
C[C@H](CO)N1C[C@H](C)[C@@H](CN(C)C(=O)Nc2ccccc2)Oc2c(NC(=O)Nc3ccc(C(F)(F)F)cc3)cccc2C1=O | . | 36 | / | / | . | .
Cc1c(OCC(=O)N[C@@H](Cc2ccccc2)C(=O)O)ccc2c3c(c(=O)oc12)CCC3 | . | . | . | . | . | .
C/C(Cn1cnc([N+](=O)[O-])n1)=N\NC(=O)c1ccc(O)cc1O | . | . | . | . | . | .
CC(=O)Nc1ccc(N2C(=O)CSC2c2ccc([N+](=O)[O-])cc2)cc1 (centres undefined) | . | . | . | . | . | .
O=C(O)CC/C(=N\Nc1ccc(S(=O)(=O)N2CCCC2)cc1[N+](=O)[O-])c1cccs1 | . | 27.9 | / | / | . | /
COc1ccc(Cl)cc1NS(=O)(=O)c1ccc(S(=O)(=O)N2CCCC2)cc1 | . | 25 | . | . | . | .
CCCNC(=O)c1ccc(N2CCC3(CC2)CC(c2ccccc2)=NO3)c(NC(=O)Cc2ccc(F)cc2)c1 | . | . | . | . | . | .
COc1ccc2nc3oc(C(=O)N4CCC(C(N)=O)CC4)cc3cc2c1 | . | . | . | . | . | 31
Cc1ccc(CS(=O)(=O)Cc2ccc(C(=O)NCCCN3CC(C)CC(C)C3)o2)cc1 (centres undefined) | . | . | . | . | . | 31
COc1cc(S(=O)(=O)Nc2ccc(Br)cc2)ccc1N | . | . | . | . | . | 24.7
Nc1ccccc1C(=O)NC(=O)Nc1ccc(Oc2ncc(Br)cn2)c(Cl)c1 | . | . | / | / | . | /
CCOc1ccc(NS(=O)(=O)c2ccc(OC)c(NC(=O)c3ccc4c(c3)OCCO4)c2)cc1 | . | . | . | . | . | 27
OCCC1CN(Cc2cccn2-c2ccccn2)CCN1C1CCCCC1 (centres undefined) | . | . | . | . | . | .
CCc1cc(Br)ccc1NC(=S)NCCc1ccccc1 | . | . | / | / | . | /
O=C(CN1CC(c2ccccc2)CC1=O)N/N=C/c1cc(Br)ccc1O (centres undefined) | . | . | . | . | . | .
O=C(NCCc1ccc(Cl)cc1)C1CCC(=O)N(C2CCCCCC2)C1 (centres undefined) | . | . | . | . | . | .
O=C(Sc1n[nH]c(=O)[nH]c1=O)c1ccccc1 | . | . | / | / | . | /
C=CCN1C(=O)c2ccccc2Sc2ccc(C(=O)NCCC)cc21 | . | . | . | . | . | .
Cc1ccccc1C1CC(=O)Oc2cc(O)ccc21 (centres undefined) | 40 | 34 | / | / | 41 | 32
Cc1ccc(NS(=O)(=O)c2ccc(CCC(=O)NCCCOC(C)C)cc2)cc1 | . | . | . | . | . | 26
Cc1ccc(S(=O)(=O)N2CCOC2CNC(=O)C(=O)NCc2ccc(Cl)cc2)cc1 (centres undefined) | . | 29 | . | . | . | .
COc1cc(/C=C(\C#N)C(=O)NCC2CCCO2)ccc1O (centres undefined) | . | . | . | . | . | .
COc1ccccc1OCCNC(=O)c1cccc(S(=O)(=O)NCc2ccccc2)c1 | . | . | . | / | . | .
